High-throughput results from PubChem BioAssay.
Compounds with a hit are over-represented: about 3.6% of the library has one in this group of screens.
Pf apPOL inh: Pf-apPOL inhibitors, biochemical, fluorescence | inhibition, % at 10 µM | hit rate 0.25% among 210,000 | Plasmodium falciparum apicoplast DNA polymerase (apPOL) | Recombinant Pf-apPOL, molecular beacon fluorescence, 1.5 h
mHTT CaM bind: mutant huntingtin-calmodulin interaction inhibitors – biochemical, AlphaScreen, primary screen; hit rate 3.6% among 190,000; AlphaScreen His-mHTT/GST-CaM binding, luminescence; inhibition, % at 15 µM; P42858;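 further: 0% = both proteins with DMSO and 100% = one protein alone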
* = called active by the depositor. No stated cut-off is given here; in the data, active means inhibition above about 50%; inactive means the rest.

Results for COc1cc(CN(C)CCc2ccccc2)c([N+](=O)[O-])cc1OC ?
Pf apPOL inh: -6; mHTT CaM bind: -4

How did O=C(NC1CCCCCC1)C(Cl)(Cl)Cl do in these assays?
Pf apPOL inh: -3; mHTT CaM bind: -7

How did O=C1C2CCCN2C(c2ccncc2)N1c1ccc(Cl)c(Cl)c1 (configuration not stated) do in these assays?
Pf apPOL inh: 0; mHTT CaM bind: 85*

How did O=C1OC(c2ccc(Br)cc2)=N/C1=C\N1CC2CC(C1)c1cccc(=O)n1C2 (configuration not stated) do in these assays?
Pf apPOL inh: -5; mHTT CaM bind: 29

What do the screens show for `Fc1ccc2c(c1)[C@@H]1C=CC[C@@H]1[C@H](c1cccnc1)N2`?
mHTT CaM bind: 17

How did O=[N+]([O-])c1ccc(N2CCOCC2)c2nonc12 do in these assays?
Pf apPOL inh: -84

How did CN1CCc2[nH]c(=S)c(C#N)c(-c3cccs3)c2C1 do in these assays?
mHTT CaM bind: 52*

How did CCN1CCN(Cc2ccc(OC)c(C)c2C)CC1 do in these assays?
Pf apPOL inh: -2; mHTT CaM bind: 2

Results for Cc1ccc(N2CCN(CCc3ccccc3)CC2)cc1 ?
Pf apPOL inh: -3; mHTT CaM bind: 15

What do the screens show for `Cc1cc(N2CCN(C)CC2)c2[nH]c3ccccc3c2c1`?
Pf apPOL inh: 12; mHTT CaM bind: 79*

How did Nc1ccc([N+](=O)[O-])c2nonc12 do in these assays?
mHTT CaM bind: 53*

How did CN(C)c1ccc(CN2CCN(c3ccc(F)cc3)CC2)cc1 do in these assays?
Pf apPOL inh: -4; mHTT CaM bind: 38

Results for Cc1coc2c1CCC(C)C2 (configuration not stated) ?
mHTT CaM bind: 24

Results for CC1N=C(c2ccccc2)c2ccccc2N(CC(=O)Nc2ccc(F)c(Cl)c2)C1=O (configuration not stated) ?
Pf apPOL inh: -19; mHTT CaM bind: 66*

How did COc1cccc(-n2c(/C=C/c3ccc(O)c(O)c3)nc3ccccc3c2=O)c1 do in these assays?
Pf apPOL inh: -4; mHTT CaM bind: 70*

What do the screens show for `CN1C(=O)C(C2(C#N)CCCCC2)C(=O)N(C)C1=O`?
Pf apPOL inh: 4; mHTT CaM bind: 0

Results for CCOC(=O)C1C2NC(=S)N(CCOC)C1(C)Oc1ccc([N+](=O)[O-])cc12 (configuration not stated) ?
Pf apPOL inh: -2; mHTT CaM bind: 4

How did CCc1ccc(C(=O)CCN(C)C)cc1 do in these assays?
Pf apPOL inh: -2; mHTT CaM bind: 2

What do the screens show for `O=Cc1cn(Cc2ccc([N+](=O)[O-])cc2)c2ccccc12`?
Pf apPOL inh: -1; mHTT CaM bind: 21

Results for CN1C2CCC1CC(OC(=O)C1CCC(C(=O)OC3CC4CCC(C3)N4C)(c3ccccc3)c3ccccc31)C2 (configuration not stated) ?
Pf apPOL inh: -9

How did COc1ccc(C=C2Oc3cc(OC(=O)N(C)C)ccc3C2=O)cc1 do in these assays?
Pf apPOL inh: -3; mHTT CaM bind: 4

How did Cc1cccc(N2CCN(CCc3ccccc3)CC2)c1C do in these assays?
Pf apPOL inh: -2; mHTT CaM bind: 100*

How did CC1CN(c2ccc(C(F)(F)F)cc2[N+](=O)[O-])CC(C)N1 (configuration not stated) do in these assays?
Pf apPOL inh: 2; mHTT CaM bind: -3

Results for COc1ccc(N2CCN(Cc3ccc(Cl)cc3Cl)CC2)cc1 ?
Pf apPOL inh: -5; mHTT CaM bind: 61*

How did N#CC(=Cc1cnc[nH]1)S(=O)(=O)c1ccc(Cl)cc1 do in these assays?
Pf apPOL inh: 3

How did Cc1ccc(NC(=O)CN2C(=O)C(C)N=C(c3ccccc3)c3ccccc32)cc1Cl (configuration not stated) do in these assays?
Pf apPOL inh: -21; mHTT CaM bind: 52*

How did COc1ccc(/C=C/[N+](=O)[O-])cc1I do in these assays?
Pf apPOL inh: 1; mHTT CaM bind: 72*

How did CCOc1cc(/C=C/[N+](=O)[O-])cc(Br)c1O do in these assays?
Pf apPOL inh: -15; mHTT CaM bind: 78*

What do the screens show for `CC12CCC3C(CCC4CC(=O)CC43C)C1CCC2O` (configuration not stated)?
Pf apPOL inh: -7; mHTT CaM bind: -1

What do the screens show for `Cc1c(C#N)c(N)n(CC2CCCO2)c1C` (configuration not stated)?
mHTT CaM bind: 22

Results for O=[N+]([O-])c1ccc(N2CCNCC2)cc1NCCO ?
Pf apPOL inh: -2; mHTT CaM bind: 0

How did COc1cccc(Oc2coc3cc(OC(=O)N(C)C)ccc3c2=O)c1 do in these assays?
Pf apPOL inh: -10; mHTT CaM bind: 7

Results for CN(C(=O)Oc1ccc(OC(=O)N(C)c2ccccc2)cc1)c1ccccc1 ?
Pf apPOL inh: -3; mHTT CaM bind: -4

What do the screens show for `CCc1ccc(CN2CCN(C)CC2)cc1`?
Pf apPOL inh: 12; mHTT CaM bind: -1
